A selection: hits, their analogues and other compounds. The true share with any hit is near 6.5%.
TGFb inhibitor – qHTS for Inhibitors of TGF-b. HepG2 CAGA-GFP TGF-b/SMAD3 reporter, GFP fluorescence, 18 h; TGF-beta stimulated, 500 pg/mL final. Potency, µM (doses to about 46.1 µM), for inactives: top-dose activity, negative = inhibition, usual class: inhibitors. 410,000 tested, 1.2% active; also: potency is read from the fitted curve at half-maximal effect; % is scaled to controls: 0 for no effect and ±100 for the full control effect; nearly all actives have a fitted effect of over 65% in size
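GFP signal (ex488/em500-530) from TGF-beta-stimulated HEPG2 CAGA-GFP cells, 500 pg/mL final, 18 h at 37 degrees C in DMEM plus 1% FBS, normalized to unstimulated and DMSO-stimulated controls.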
Giardia kill – Small Molecules that selectively kill Giardia lamblia: qHTS. Giardia lamblia trophozoite viability. activity change, % at 7.66 µM, hits read low. 340,000 tested, 0.15% active. AID 540267, 2011; in the data active = activity change below about -80%; inconclusive = between about -30% and that limit;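 also: parasites exposed to compound for two days anaerobically before the ATP read; % is scaled to controls: 0 for no effect and ±100 for the full control effect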
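Media and compound were dispensed first, then trophozoites at 100 cells/well; plates sat 48 hrs at 37 deg C without oxygen before ATP luminescence reagent was added and read after 15-30 min at room temperature.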
HT1080NT lethal – qHTS for induction of synthetic lethality in tumor cells producing 2HG: qHTS for the HT-1080-NT fibrosarcoma cell line; HT-1080-NT fibrosarcoma viability, CellTiter-Glo ATP luminescence, 48 h; Potency, µM (series often up to 46.1 µM), without a hit: at the highest dose activity, negative = less viability, most hits filed as cytotoxic; 360,000 tested, 1.6% active;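 also: NT is the 2HG producing partner of a matched IDH1 knockdown line; potency is read from the fitted curve at half-maximal effect; 0% = DMSO-treated cells and -100% = media-only wells without cells; nearly all actives have a fitted effect of over 55% in size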
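Compounds were tested in concentration-response format on HT-1080-NT cells for 48 hours at 37 degrees C. Cell viability came from CellTiter-Glo luminescence; curves were classified by r2, response magnitude and activity.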
HepG2 tox – qHTS for Inhibitors of TGF-b: Cytotox Counterscreen | HepG2 CAGA-GFP viability, ATP luminescence, 18 h | Potency, µM (series often up to 46.1 µM), inactives show at the top dose activity change, negative = cytotoxicity, actives largely listed as cytotoxic | 410,000 tested, 0.76% active | AID 588856, 2011; also: potency is read from the fitted curve at half-maximal effect
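CellTiter-Glo luminescence gave cytotoxicity after 18 hours at 37 degrees C. The cells were HepG2 CAGA-GFP in 1% FBS DMEM, stimulated with 500 pg/mL TGF-beta after compound addition. %Activity was normalised to no-cell wells (complete cell-killing) and DMSO (no toxicity), and curves were fitted and classified.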
IL-1B inflam inh – qHTS for Inhibitors of Inflammasome Signaling: IL-1-beta AlphaLISA Primary Screen; THP-1 LPS/ATP IL-1B secretion, AlphaLISA, 16 h; hits give low values; activity change, % at 57.5 µM; 360,000 tested, 4.7% active; AID 743279, 2014; in the data active = activity change below about -50%; inconclusive = mostly about -30% to -49%; also: % is scaled to controls: 0 for no effect and ±100 for the full control effect
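THP-1 cells pretreated 1 hr with compounds (up to 57.5 uM final), then stimulated with LPS (250 ng/mL final) plus ATP (1.25 mM final); secreted IL-1B measured by AlphaLISA after 16 hr, decreased signal indicating inhibition.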
HT1080 IDH1KD tx – qHTS for induction of synthetic lethality in tumor cells producing 2HG: qHTS for the HT-1080-IDH1KD cell line | 360,000 tested, 2% active | HT-1080 IDH1 knockdown viability, ATP luminescence, 48 h | Potency, µM (series often up to 46.1 µM), for inactives: at the top dose activity, negative = toxicity, most hits filed as cytotoxic;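 also: potency is read from the fitted curve at half-maximal effect; 0% = DMSO wells and -100% = cell-free medium wells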
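HT-1080-IDH1KD cells (IDH1 knocked down), 750/well in RPMI with 5% FBS, treated with compound 48 h at 37 degrees C. Viability by CellTiter-Glo luminescence, normalised to DMSO and no-cell wells; concentration-response curves classed.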
Numbers without * were called inactive; u = inconclusive; x = no result shown; ! = a repeat was not active. Unless noted, calls follow the shape of the dose curve; as a rule, active = well fitted curve in the direction sought with a large enough effect; inconclusive = small, poorly fitted or top-dose-only effect, or another doubt; inactive = no such curve, though single readings can be large; an effect the other way counts as inactive or inconclusive.

SMILES	TGFb inhibitor	Giardia kill	HT1080NT lethal	HepG2 tox	IL-1B inflam inh	HT1080 IDH1KD tx
O=C(c1cc(-c2ccccc2)nc2ccccc12)N1CCN(c2ccccn2)CC1	-16%	-21	-1%	-16%	4	-12%
Cn1cc([N+](=O)[O-])c(C(=O)Nc2ccc(C(=O)N3CCCCC3)cc2)n1	u	14	u	8.9µM*	x	23µM*
N#CC(c1ccccc1)c1ccc2c(C(F)(F)F)cc(C(F)(F)F)nc2n1 (stereo unspecified)	u	-12	-14%	-36%	-83*	-4%
O=C(Cn1cc(C(F)(F)F)ccc1=O)N/N=C/c1ccccc1O	-24%	5	u	-47%	116	15µM*
CC1(O)CC(c2ccc(Cl)cc2)=NN1C(=O)c1ccc(Cl)cc1 (stereo unspecified)	10µM*	-10	-9%	-41%	-9	-8%
Cc1cccc(NC(=S)N(Cc2cccs2)Cc2cc3cc(C)cc(C)c3[nH]c2=O)c1	-2%	-3	5%	-3%	3	4%
CC(=O)Nc1ccc(N2C(C(C)=O)=NN(c3ccc(Cl)cc3)C2c2sccc2C)cc1 (stereo unspecified)	u	6	u	-30%	-7	7.9µM*
CC1CN(CC(=O)Nc2cccc(C(=O)Nc3cccc(C(F)(F)F)c3)c2)CC(C)O1 (stereo unspecified)	-13%	-8	-24%	-30%	-1	u
COc1ccc(-c2cc(C)no2)cc1S(=O)(=O)N1CCCCC1	-9%	-9	-6%	-16%	11	-5%
NC(CO)c1csc(Nc2ccc(C(F)(F)F)cn2)n1 (stereo unspecified)	-1%	x	-15%	-33%	-5	-25%
O=C1OC(/C(=C\NCc2ccccc2)[N+](=O)[O-])c2ccccc21 (stereo unspecified)	-18%	5	6%	-18%	-5	-1%
Cc1ccc(C)c(NC(=S)c2ccccn2)c1	-6%	0	-1%	-38%	-101*	-14%
CC(C)(C)c1cc(NCCCn2ccnc2)n2ncc(-c3ccccc3)c2n1	u	19	18µM*	-106%	-97*	16µM*
COc1ccc(-c2sc3ccc(N4CCOCC4)cc3c2C#CC2(O)CCCCC2)cc1	u	-12	21µM*	-31%	105	u
CCOc1ccc(Nc2oc(-c3ccccc3Cl)nc2C#N)cc1	16%	-18	-26%	-10%	0	-29%
O=C(c1c(F)cccc1F)N(Cc1ccccn1)C1CC1	13µM*	-6	-4%	0%	18	15%
Cc1ccc(S(=O)(=O)Nc2ccc3c(c2)nc(CCN2CCOCC2)n3C)cc1	0%	10	-2%	7%	u	-11%
CCC(C)NCCOCCSc1ccc(Cl)cc1 (stereo unspecified)	24%	-3	0%	-42%	-52*	-14%
Cc1cncn1CCc1nc2c3ccccc3nc(SCC(=O)Nc3ccc(F)cc3)n2n1	26%	x	x	-1%	x	x
CCOc1cc(C(=O)CSc2nnc(CNc3ccc(Cl)cc3)o2)ccc1NC(=O)CC	u	-7	-22%	10µM*	-103*	u
O=C(CN1C(=O)/C(=C/c2ccc(F)cc2)SC1=S)NC1C=CS(=O)(=O)C1 (stereo unspecified)	-2%	1	10%	4%	-28	5%
Nc1cc(N2CCOCC2)c(Cl)cc1[N+](=O)[O-]	5%	-4	u	4%	21	16µM*
CCOC(=O)c1ccc(Nc2nc3ccccc3nc2NS(=O)(=O)c2ccc(Cl)cc2)cc1	156%	x	x	-41%	x	x
CC(c1ccc(F)cc1)n1cc(C(=O)NCc2ccccn2)nn1 (stereo unspecified)	0%	-11	0%	-3%	-9	0%
Cc1ccc2nc(C)cc(N/N=C/c3cccnc3)c2c1	-4%	-5	u	2%	-9	-20%
SMILES	TGFb inhibitor	Giardia kill	HT1080NT lethal	HepG2 tox	IL-1B inflam inh	HT1080 IDH1KD tx
C(=C\c1nc2ccccc2[nH]1)/c1ccccc1	-25%	u	18µM*	10µM*	-9	18µM*
NS(=O)(=O)c1ccc(CCNCc2cc(Cl)ccc2OCc2ccccc2)cc1	11µM*	-20	u	-69%	-100*	u
O=C(/C=C/c1ccccc1)c1ccc2c(c1)OCO2	u	6	-18%	-75%	-7	0%
COc1ccc(/C=N/N2C(=O)CSC2=S)cc1	3%	14	-2%	-5%	4	18%
CC(C)C(=O)C1=Cc2cccc([N+](=O)[O-])c2OC1N1CCOCC1 (stereo unspecified)	-8%	-8	-5%	-32%	-60*	-7%
N[C@@H](Cc1ccc(O)cc1)c1nnc([C@H](CO)NC(=O)C2CCNCC2)o1	12%	0	1%	2%	13	4%
Cc1ccc(C)n1-c1ccc(C(=O)/C=C/N(C)C)cc1	-21%	9	u	-29%	-87*	u
COc1ccccc1Cc1c(-c2ccc(OC)c(OC)c2)nc2c3ccccc3ccn12	-57%	x	u	-13%	-21	u
O=c1c2ccccc2sn1-c1cc(S(=O)(=O)N2CCOCC2)ccc1N1CCOCC1	11µM*!	-1	u	-94%	-102*	u
COc1ccc(CCNC(=O)CCn2c(=O)c3ccccc3n(CC(=O)Nc3cc(Cl)ccc3C)c2=O)cc1OC	0%	x	x	-4%	x	x
CCOC(=O)C(=O)N/N=C/c1ccc(F)cc1	8%	22	25%	-16%	-2	18%
O=C1NC(c2ccccc2O)Nc2ccccc21 (stereo unspecified)	-3%	11	0%	-4%	21	1%
N#Cc1nc(-c2cccs2)oc1NCc1ccc2c(c1)OCO2	-1%	21	-22%	7.9µM*	13	-26%
COc1ccc(CN2CCc3c([nH]c4ccccc34)C2)c(OC)c1C	0%	4	u	-21%	-89*	15µM*
O=C(O)c1cccc(N/N=C/c2cn(-c3ccccc3)nc2-c2cccs2)c1	1%	-17	-15%	-19%	5	-9%

High-throughput results (PubChem)
